High-throughput results: PubChem, Broad Institute
Vaccinia stage: blocks a specific stage of Vaccinia orthopoxvirus infection. Vaccinia-infected cells, mCherry/Venus stage reporter fluorescence; active compounds read low. activity change (mCherry), % (test concentration not listed). 89,000 tested, 0.01% active. AID 1053133; in the data active = activity change below about -37%, passing the limit was not always enough; tested in A549 cells
* = called active by the depositor. This excerpt belongs to a sample that is enriched for hits.

SMILES | Vaccinia stage
CCNC(=O)C[C@@H]1CC[C@H]2[C@@H](COc3ccc(NC(=O)C4CCOCC4)cc3C(=O)N2C)O1 | 3.8
Cc1noc(C)c1NC(=O)Nc1ccc2c(c1)C(=O)N([C@@H](C)CO)C[C@@H](C)[C@H](CN(C)CC1CCCCC1)OCCCC[C@H](C)O2 | 10.8
CCNC(=O)c1cc2c(c(-c3cccc(-c4cccc(F)c4)c3)n1)[C@@H](CCO)N([S@](=O)C(C)(C)C)C2 | -23.5
O=C(Nc1ccccc1)N[C@H]1CC[C@@H](CCn2cc(-c3ccccc3F)nn2)O[C@H]1CO | -9.8
CC(C)NC(=O)Nc1ccc2c(c1)C(=O)N([C@H](C)CO)C[C@@H](C)[C@@H](CN(C)Cc1ccc(C(F)(F)F)cc1)O2 | -6.9
C[C@@H]1CN([C@H](C)CO)C(=O)Cc2cc(NC(=O)NC3CCCCC3)ccc2O[C@@H]1CN(C)S(C)(=O)=O | 23.5
C[C@H](CO)N1C[C@H](C)[C@@H](CN(C)Cc2ccccc2)Oc2cc(C#C[C@@H](C)O)ccc2S1(=O)=O | -15.9
CN1CCN(C(=O)c2cc3c(c(-c4cccc(Br)c4)n2)[C@H](CCO)N([S@@](=O)C(C)(C)C)C3)CC1 | 5.2
C[C@@H]1CCCCO[C@H](CN(C)S(=O)(=O)c2ccccc2)[C@@H](C)CN([C@@H](C)CO)C(=O)c2cc(NC(=O)Nc3cccc4ccccc34)ccc2O1 | 20.7
Cc1noc(C)c1S(=O)(=O)N(C)C[C@@H]1OCCCC[C@H](C)Oc2ccc(NC(=O)NC3CCCCC3)cc2C(=O)N([C@H](C)CO)C[C@@H]1C | -31.6
CO[C@H]1CN(C)C(=O)c2cc(NC(=O)C3CC3)ccc2OC[C@@H](C)N(C(=O)c2ccccc2)C[C@@H]1C | 0.9
O=C(C[C@H]1C[C@H]2c3cc(NC(=O)Cc4ccncc4)ccc3O[C@H]2[C@@H](CO)O1)NCCN1CCCCC1 | 9.0
C[C@@H]1CN([C@@H](C)CO)C(=O)c2cc(NS(=O)(=O)c3ccccc3)ccc2O[C@@H]1CN(C)CC1CCCCC1 | -10.2
CCCNC(=O)c1cc2c(c(-c3cccc(-c4cccc(F)c4)c3)n1)[C@H](CCO)N([S@@](=O)C(C)(C)C)C2 | -46.5*
C[C@H]1CN([C@@H](C)CO)C(=O)c2cccc(NS(C)(=O)=O)c2O[C@@H]1CN(C)C(=O)Nc1ccccc1 | 16.2
O=C(C[C@H]1CC[C@H](NC(=O)c2cccc(F)c2)[C@@H](CO)O1)NCc1ccccc1 | 16.4
COCC(=O)N1CC2(C1)CN(Cc1cc(F)ccc1F)[C@@H](CO)c1c2c2ccc(OC)cc2n1C | 14.9
CN1CCN(C(=O)c2cc3c(c(-c4cccc(C#CCC5CCCC5)c4)n2)[C@@H](CCO)N(S(=O)C(C)(C)C)C3)CC1 (stereo partly drawn) | -65.3*
C[C@H]1CCCCO[C@@H](CN(C)C(=O)Nc2ccccc2)[C@@H](C)CN([C@@H](C)CO)C(=O)c2cc(N(C)C)ccc2O1 | -15.4
O=C(C[C@H]1C[C@@H]2c3cc(NC(=O)NC4CCCC4)ccc3O[C@@H]2[C@H](CO)O1)NCc1cccnc1 | 0.4
C[C@@H]1CN([C@@H](C)CO)C(=O)c2cc(NC(=O)CCC(F)(F)F)ccc2O[C@@H]1CN(C)CC1CC1 | 14.5
O=C(C[C@H]1C=C[C@H](NC(=O)c2ccc(F)cc2)[C@@H](CO)O1)NCCc1ccncc1 | 6.5
CCO[C@@H]1OC(C(=O)N2CCN(Cc3ccc4c(c3)OCO4)CC2)=C[C@H](C(C)(C)C)[C@H]1CCCO | -2.5
CN1C(=O)c2cc(NC(=O)c3ccc(C(F)(F)F)cc3)ccc2OC[C@@H]2O[C@@H](CC(=O)O)CC[C@@H]21 | 6.9
O=C(Cc1ccccn1)N1CC2(C1)[C@H](c1ccccc1)[C@@H](CO)N2C(=O)c1ccccc1 | 0.0
SMILES | Vaccinia stage
O=C1CN(Cc2ccccc2)C[C@H]2[C@@H](c3ccc(Br)cc3)[C@@H](CO)N12 | 31.9
C[C@H](O)C#Cc1ccc2c(c1)O[C@H](CN(C)Cc1ccccc1)[C@@H](C)CN([C@@H](C)CO)S2(=O)=O | -26.1
C[C@@H]1CN([C@@H](C)CO)C(=O)c2cc(NS(=O)(=O)c3ccc(Cl)cc3)ccc2O[C@@H](C)CCCCO[C@H]1CN(C)S(=O)(=O)c1cn(C)cn1 | 12.3
CO[C@@H]1CN(C)C(=O)c2cc(NC(=O)Nc3ccccc3F)ccc2OC[C@@H](C)N(Cc2ccccc2C(=O)O)C[C@H]1C | -6.5
C[C@H]1CN([C@@H](C)CO)C(=O)c2cccc(NC(=O)C3CC3)c2O[C@@H]1CN(C)CC1CC1 | 1.0
COc1ccc(S(=O)(=O)N(C)C[C@@H]2Oc3ccc(NC(=O)Cc4ccccc4)cc3C(=O)N([C@H](C)CO)C[C@H]2C)cc1 | 13.5
C[C@H]1CN([C@@H](C)CO)C(=O)c2cc(-c3ccccc3)cnc2O[C@@H]1CN(C)C(=O)Cc1ccccc1 | -10.7
COc1ccc(C#Cc2ccc3c(c2)[C@H]2[C@H](CCN2C(=O)Nc2ccc(C(F)(F)F)cc2)[C@@H](CO)N3C)cc1 | -0.3
Cc1ccc(CN(C)C[C@@H]2OCc3cn(nn3)CCCC(=O)N([C@H](C)CO)C[C@@H]2C)cc1 | 10.4
CCCC#Cc1ccc2c(c1)O[C@@H](CN(C)CC1CCCC1)[C@H](C)CN([C@H](C)CO)S2(=O)=O | 9.8
